High-throughput results: PubChem, National Center for Advancing Translational Sciences (NCATS)
DT40 TDP1 no CPT: qHTS for Inhibitors of human tyrosyl-DNA phosphodiesterase 1 (TDP1): qHTS in cells in absence of CPT; DT40 Tdp1-/- hTDP1 cells, no CPT, ATP luminescence, 48 h; Potency, µM (series often up to 46.2 µM), for inactives: at the highest dose activity change, negative = growth inhibition, hits mostly inhibitors; 15% of 420,000 active; AID 686978, 2013; note: nearly all actives have a fitted effect of over 55% in size
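A cellular qHTS used chicken DT40 cells lacking endogenous Tdp1 but carrying stably transfected human TDP1. Compounds were applied without camptothecin, and cell growth kinetics were judged by ATP-dependent luminescence after ≥48 hr.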
HT1080 IDH1KD tx: qHTS for induction of synthetic lethality in tumor cells producing 2HG: qHTS for the HT-1080-IDH1KD cell line; Potency, µM (doses to about 46.1 µM), for inactives: at the top dose activity, negative = toxicity, actives largely listed as cytotoxic; 2% of 360,000 active; HT-1080 IDH1 knockdown viability, ATP luminescence, 48 h; AID 686971, 2013;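 note: 0% = DMSO wells and -100% = cell-free medium wells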
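After a 2 h attachment period, IDH1KD HT-1080 cells took pin-transferred compound for 48 h at 37 °C; ATP-based luminescence after 10 min room-temperature reagent incubation reported viability.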
HT1080NT lethal: qHTS for induction of synthetic lethality in tumor cells producing 2HG: qHTS for the HT-1080-NT fibrosarcoma cell line; HT-1080-NT fibrosarcoma viability, CellTiter-Glo ATP luminescence, 48 h; Potency, µM (doses to about 46.1 µM), inactives show at the highest dose activity, negative = less viability, actives largely listed as cytotoxic; 1.6% of 360,000 active;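 note: NT is the 2HG producing partner of a matched IDH1 knockdown line; 0% = DMSO-treated cells and -100% = media-only wells without cells; nearly all actives have a fitted effect of over 55% in size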
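Viability of the 2HG-overproducing fibrosarcoma line after 48 hours of compound exposure at 37 degrees C was determined by luminescence with CellTiter-Glo, and concentration-effect curves were then fitted and categorized.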
TDP1 cell CPT: qHTS for Inhibitors of human tyrosyl-DNA phosphodiesterase 1 (TDP1): qHTS in cells in presence of CPT | chicken DT40 Tdp1-/-;hTDP1 cells + 20 nM CPT, ATP luminescence, 48 h | Potency, µM (titrated, usually from 46.2 µM), for inactives: top-dose activity change, negative = growth inhibition, most hits filed as inhibitors | 12% of 420,000 active; note: nearly all actives have a fitted effect of over 55% in size
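Chicken DT40 Tdp1-/- cells complemented with human TDP1, 400 cells/well, exposed to compounds plus 20 nM camptothecin for at least 48 h at 37 C; viability read as ATP content by CellTiter-Glo luminescence.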
KB-3-1 cytotox: qHTS assay for MDR1-selective chemotherapeutics: Primary screen using the parental adenocarcinoma cell KB-3-1 | KB-3-1 viability, CellTiter-Glo ATP luminescence, 72 h | Potency, µM (top dose mostly 46.1 µM), actives largely listed as cytotoxic | 1.4% of 400,000 active; note: nearly all actives have a fitted effect of over 60% in size
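KB-3-1 parental drug-naive adenocarcinoma cells in DMEM/10% FBS, incubated 72 h at 37 C with pin-transferred compounds across a concentration series. Viability by CellTiter-Glo luminescence; concentration-response curves fitted after normalization.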
KB-V1 cytotox: qHTS assay for MDR1-selective chemotherapeutics: Primary screen using the drug-selected MDR subline cells KB-V1 | KB-V1 MDR cells viability, CellTiter-Glo, 72 h | Potency, µM (top dose mostly 46.1 µM), usual class: cytotoxic | 3.4% of 400,000 active | AID 1347076, 2019; note: nearly all actives have a fitted effect of over 60% in size
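KB-V1 cells (P-gp-expressing MDR subline of KB-3-1) in phenol-red-free DMEM with 10% FBS were exposed to library compounds over a concentration series for 72 h at 37 degrees C. Viability read by CellTiter-Glo luminescence; concentration-effect curves fitted after normalization.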
* = called active by the depositor. An excerpt weighted towards active compounds, which were near 19% of everything screened. Calls come from the whole dose curve; as a rule, active = well fitted curve in the direction sought with a large enough effect; inconclusive = small, poorly fitted or top-dose-only effect, or another doubt; inactive = no such curve, though single readings can be large; an effect the other way counts as inactive or inconclusive. Unless noted, % is set by controls: 0 for no effect and ±100 for the full control effect; potency is the fitted concentration of half-maximal effect.

Cc1cc(C)n(-c2ccc(NC(=O)C3CCN(Cc4ccc(C)o4)CC3)cc2)n1 was read as DT40 TDP1 no CPT inconclusive, HT1080 IDH1KD tx 0%, HT1080NT lethal -3%, TDP1 cell CPT -27%, KB-3-1 cytotox inactive and KB-V1 cytotox inactive.
`CCOC(=O)c1ccc(NC(=S)NCCC2=CCCCC2)cc1` gave DT40 TDP1 no CPT 21µM*, HT1080 IDH1KD tx -5%, HT1080NT lethal 0%, TDP1 cell CPT 29µM*, KB-3-1 cytotox inactive and KB-V1 cytotox inconclusive.
Screening Cn1cnc([N+](=O)[O-])c1Sc1nc(N)nc2c1ncn2C1OC(CO)C(O)C1O (configuration not stated) returned DT40 TDP1 no CPT inconclusive, HT1080 IDH1KD tx 1.3µM*, HT1080NT lethal 1.3µM*, TDP1 cell CPT inconclusive, KB-3-1 cytotox inconclusive and KB-V1 cytotox 1.2µM*.
Screening CCCC(C)NC(=O)C1c2ccccc2Oc2ccccc21 (configuration not stated) returned DT40 TDP1 no CPT 9%, HT1080 IDH1KD tx -14%, HT1080NT lethal -3%, TDP1 cell CPT 20%, KB-3-1 cytotox inactive and KB-V1 cytotox inactive.
O=C(C1CCC(CNS(=O)(=O)c2cccc3nsnc23)CC1)N1CCN(c2ccccn2)CC1 (configuration not stated) was read as DT40 TDP1 no CPT 23µM*, HT1080 IDH1KD tx -11%, HT1080NT lethal -17%, TDP1 cell CPT inconclusive, KB-3-1 cytotox inactive and KB-V1 cytotox 18µM*.
For Cc1ccc(-c2cc(C(=O)Nc3nccs3)c3ccccc3n2)o1 the results were DT40 TDP1 no CPT inconclusive, HT1080 IDH1KD tx 6%, HT1080NT lethal 7%, TDP1 cell CPT inconclusive, KB-3-1 cytotox inactive and KB-V1 cytotox 7.3µM*.
For CCn1nc(C)c2c(-c3ccccc3)cc(=O)n(C(C)C(=O)NCCc3ccc(OC)c(OC)c3)c21 (configuration not stated) the results were DT40 TDP1 no CPT inconclusive, TDP1 cell CPT inconclusive, KB-3-1 cytotox inactive and KB-V1 cytotox inactive.
Screening S=c1[nH]nc([C@@H]2C[C@H]2c2ccccc2)n1-c1ccccc1Cl returned DT40 TDP1 no CPT -7%, HT1080 IDH1KD tx -10%, HT1080NT lethal -9%, TDP1 cell CPT -1%, KB-3-1 cytotox inactive and KB-V1 cytotox inactive.
Screening COc1ccc2[nH]cc(C(=O)CN(C)CCc3ccc(OC)c(OC)c3)c2c1 returned DT40 TDP1 no CPT 21µM*, HT1080 IDH1KD tx -7%, HT1080NT lethal -15%, TDP1 cell CPT 18µM*, KB-3-1 cytotox inactive and KB-V1 cytotox inactive.
`CS(=O)(=O)Nc1nnc(SCC(=O)N(c2ccccc2)c2ccccc2)s1` gave DT40 TDP1 no CPT -7%, HT1080 IDH1KD tx 16%, HT1080NT lethal 13%, TDP1 cell CPT 2%, KB-3-1 cytotox inactive and KB-V1 cytotox inactive.
CN(C(=S)NC(=O)CCCOc1ccc(Cl)cc1Cl)c1ccccc1 was read as DT40 TDP1 no CPT 16µM*, HT1080 IDH1KD tx inconclusive, HT1080NT lethal inconclusive, TDP1 cell CPT inconclusive, KB-3-1 cytotox inactive and KB-V1 cytotox inconclusive.
Screening CCOc1cc(N2CCOCC2)c(OCC)cc1NCC(=O)N1CCN(Cc2ccccc2)CC1 returned DT40 TDP1 no CPT inconclusive, HT1080 IDH1KD tx -7%, HT1080NT lethal -5%, TDP1 cell CPT inconclusive, KB-3-1 cytotox inactive and KB-V1 cytotox inactive.
Screening Cc1ccc(C)c(Nc2nc(NCc3ccco3)nc3nccnc23)c1 returned DT40 TDP1 no CPT inconclusive, TDP1 cell CPT inconclusive, KB-3-1 cytotox inactive and KB-V1 cytotox inactive.
COC(=O)/C=c1/sc2nc3ccccc3n2c1=O was read as DT40 TDP1 no CPT inconclusive, HT1080 IDH1KD tx 11%, HT1080NT lethal 3%, TDP1 cell CPT inconclusive, KB-3-1 cytotox inactive and KB-V1 cytotox inactive.
COC(=O)c1c(-c2ccc(Br)cc2)noc1N was read as DT40 TDP1 no CPT -20%, HT1080 IDH1KD tx inconclusive, HT1080NT lethal inconclusive, TDP1 cell CPT -16%, KB-3-1 cytotox inconclusive and KB-V1 cytotox inactive.
Screening Cc1cc(=O)n2[nH]c(-c3ccc(Cl)cc3)cc2n1 returned DT40 TDP1 no CPT 21µM*, HT1080 IDH1KD tx -1%, HT1080NT lethal -1%, TDP1 cell CPT 18µM*, KB-3-1 cytotox inconclusive and KB-V1 cytotox inactive.
For O=c1[nH]c(-c2ccccc2)ncc1OCc1ccccc1 the results were DT40 TDP1 no CPT -22%, HT1080 IDH1KD tx 20%, HT1080NT lethal 11%, TDP1 cell CPT 13µM*, KB-3-1 cytotox inactive and KB-V1 cytotox inactive.
For CCCc1nnc(NC(=O)c2cc(=O)c3cc(Cl)ccc3o2)s1 the results were DT40 TDP1 no CPT 3%, TDP1 cell CPT 1%, KB-3-1 cytotox inactive and KB-V1 cytotox inconclusive.
For COc1cccc(-c2sc3cc(OC)c(OC)cc3c2-c2ccc(OCCN3CCCCC3)cc2)c1 the results were DT40 TDP1 no CPT 13µM*, HT1080 IDH1KD tx 16µM*, HT1080NT lethal inconclusive, TDP1 cell CPT 18µM*, KB-3-1 cytotox inactive and KB-V1 cytotox inactive.
`COc1ccc(C2=Nn3c(nnc3-c3ccccc3Cl)SC2)cc1OCC1CC1` gave KB-3-1 cytotox 2.9µM* and KB-V1 cytotox inconclusive.
`COc1ccc(/C=C/c2c(-c3ccc(OC)cc3)oc3ccc(-c4ccc(OC)cc4)cc23)cc1` gave DT40 TDP1 no CPT 5%, HT1080 IDH1KD tx -2%, HT1080NT lethal -6%, TDP1 cell CPT -2%, KB-3-1 cytotox inactive and KB-V1 cytotox inactive.
For CS(=O)(=O)N(CC(=O)N1CCCCCC1)c1cc(Cl)ccc1Cl the results were DT40 TDP1 no CPT 0%, HT1080 IDH1KD tx 1%, HT1080NT lethal 0%, TDP1 cell CPT -6%, KB-3-1 cytotox inactive and KB-V1 cytotox inactive.
